Bioassay records: PubChem, National Center for Advancing Translational Sciences (NCATS)
In the library only some 2.2% were active in any assay of this set; here they are far more common.
Mm-Cpn inhibitor – M. maripaludis TRiC chaperonin inhibition; purified Mm-Cpn ATPase, ADP Transcreener TR-FRET; Potency, µM (top dose mostly 76.9 µM), without a hit: at the highest dose activity, negative = inhibition, usual class: inhibitors; hit rate 0.031% among 330,000; AID 504842; note: potency is the fitted concentration of half-maximal effect; % is set by controls: 0 for no effect and ±100 for the full control effect; nearly all actives have a fitted effect of over 80% in size
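ATPase read-out: TR-FRET ADP immunoassay (anti-ADP Eu cryptate vs ADP-d2), ex 320 nm, em 590/665 nm; signal drops as ADP forms. Enzyme 25 nM, ATP 10 uM, 30 min at 37°C after 10 min compound preincubation.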
HEK293 tox – cytotoxicity counter-screen for GLP-1 receptor inverse agonists; HEK293 cAMP-luciferase reporter cells, luminescence, 24 h; Potency, µM (doses to about 38.3 µM), inactives show at the highest dose activity change, negative = inhibition, most hits filed as inhibitors; hit rate 0.13% among 410,000; AID 624418;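 note: loss of luciferase light is scored as toxicity; potency is the fitted concentration of half-maximal effect; % is set by controls: 0 for no effect and ±100 for the full control effect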
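Seeding density was 200 cells/uL; after overnight-length (12 h) culture, 23 nL compounds went on for 24 h at 37 °C. Readout used a luciferase detection reagent, luminescence taken after 12 min at room temperature.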
GLP-1R inv ag – inverse agonists of human GLP-1 receptor. P43220. HEK293 GLP-1R CRE-luciferase, luminescence, 24 h; GLP-1R form is constitutively active. Potency, µM (top dose mostly 38.3 µM), for the others: top-dose activity change, negative = inhibition, most hits filed as inhibitors. hit rate 1.6% among 410,000; note: potency is the fitted concentration of half-maximal effect; % is set by controls: 0 for no effect and ±100 for the full control effect; nearly all actives have a fitted effect of over 55% in size
Target sequence (P43220 whole entry, looked up): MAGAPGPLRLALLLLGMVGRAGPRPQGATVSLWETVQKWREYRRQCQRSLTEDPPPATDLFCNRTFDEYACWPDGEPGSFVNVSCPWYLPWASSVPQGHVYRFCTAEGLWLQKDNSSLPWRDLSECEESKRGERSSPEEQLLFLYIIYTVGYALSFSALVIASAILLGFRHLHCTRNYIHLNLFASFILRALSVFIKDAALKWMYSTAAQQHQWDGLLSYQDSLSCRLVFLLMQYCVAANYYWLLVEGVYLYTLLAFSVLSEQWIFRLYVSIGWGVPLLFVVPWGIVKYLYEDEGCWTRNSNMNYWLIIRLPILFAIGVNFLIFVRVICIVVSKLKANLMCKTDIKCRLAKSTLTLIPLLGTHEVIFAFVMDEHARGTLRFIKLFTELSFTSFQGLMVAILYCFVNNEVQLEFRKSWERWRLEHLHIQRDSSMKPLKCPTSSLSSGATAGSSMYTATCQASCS
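Cells are plated, allowed 12 hours at 37 deg C, then treated with compounds for 24 hr before luciferase detection reagent is added and luminescence is read after 12 min at room temperature. The HEK293 line carries constitutively active GLP-1R with a cAMP-responsive reporter.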
CCT modulator – changes cytosolic chaperonin activity | AID 651819 | purified chaperonin ATPase assay, HTRF ADP detection, 30 min | hit rate 0.3% among 360,000 | activity change, % (concentration not given with the values), hits read low; in the data active = activity change below about -30%; note: % is set by controls: 0 for no effect and ±100 for the full control effect
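TRiC (40 or 20 nM final, by batch activity) in 30 mM Tris pH 7.4, 100 mM KCl, 5 mM MgCl2, 1 mM DTT was treated with compound at 76 uM single dose, then 10 uM ATP, 30 min at 37 °C. ADP was read by HTRF Transcreener.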
GLP-1R agonist – agonists of human GLP-1 receptor; AID 624172; Potency, µM (highest dose often 45.6 µM), inactives show at the highest dose activation, hits mostly activators; HEK293 GLP-1R CRE-luciferase, luminescence, 4-6 h; cells express a hypersensitive GLP-1R form; hit rate 0.007% among 380,000; P43220; note: potency is the fitted concentration of half-maximal effect; % of control where 0% means no effect
uPA surface inh – inhibitors of cell surface uPA generation; cell surface uPA generation assay, qHTS; Potency, µM (doses to about 38.3 µM), without a hit: at the top dose activity change, negative = inhibition, actives largely listed as inhibitors; hit rate 0.31% among 330,000; AID 540303; active = well fitted inhibition curve with a large enough effect; inconclusive = small, poorly fitted or top-dose-only effect; inactive = no such curve, though single readings can be large or run the other way; tested in mouse RAW 264.7 cells; note: potency is the fitted concentration of half-maximal effect; % is set by controls: 0 for no effect and ±100 for the full control effect; nearly all actives have a fitted effect of over 55% in size
An asterisk follows results filed as active; i = inactive; u = inconclusive; x = not tested or not shown. Unless noted, calls come from the whole dose curve; as a rule, active = well fitted curve in the direction sought with a large enough effect; inconclusive = small, poorly fitted or top-dose-only effect, or another doubt; inactive = no such curve, though single readings can be large; an effect the other way counts as inactive or inconclusive.

SMILES	Mm-Cpn inhibitor	HEK293 tox	GLP-1R inv ag	CCT modulator	GLP-1R agonist	uPA surface inh
NCCCNCCCCNC(=O)C(O)NC(=O)CCCCCCN=C(N)N (centres undefined)	x	x	x	x	-1.5%	x
CCN(c1ccccc1)c1nnc(NC(=O)Nc2cccc(Br)c2)s1	x	-3.3%	5.5%	x	x	x
Cc1ccc(NC(=O)Cn2nc(C)n3cccc3c2=O)c(C)c1	x	-4.8%	18.7%	x	x	x
COC(=O)C(=Cc1ccccc1[N+](=O)[O-])C(=O)OC	-2.0%	u	10µM*	1.0	-4.0%	u
CCS(=O)(=O)N1CCCc2cc(C(=O)Nc3cc([N+](=O)[O-])ccc3C)ccc21	x	-8.1%	-13.6%	x	x	x
O=C(Nc1ccc2[nH]ccc2c1)c1ccc(F)cc1	0.5%	-13.8%	u	-2.7	-5.3%	0.891µM*
CCCCCN1C=CC(=C2C(=O)c3ccccc3C2=O)C=C1	1.6%	3.3%	u	-1.3	22.2%	0.0224µM*
O=C(NC(c1ccc(F)cc1)c1ccc2ccccc2n1)C1CCN(Cc2ccc(Oc3ccccc3)cc2)CC1 (centres undefined)	x	-27.8%	u	0.6	-1.3%	x
COc1cc(NC(=O)c2cnc(NCc3ccccc3)nc2C)cc(OC)c1OC	-0.6%	-10.6%	-2.9%	-1.6	11.5%	-6.8%
Oc1ccc2ccccc2c1N=Nc1ccccc1F	1.5%	-12.1%	16.3%	-1.1	1.3%	-10.9%
CC(C)(C)OC(=O)N1CCC2(CC1)Oc1ccc(F)cc1C(=O)C21CC(c2ccccc2)=NO1 (centres undefined)	x	5.9%	11.2µM*	1.1	7.3%	11.1%
Cc1ccc(NCCCn2cnc(C(=O)Nc3ccc(C)c(C)c3)n2)cc1C	x	-7.0%	-28.5%	0.9	-0.3%	6.1%
CCOC(=O)c1cnc(-n2nc(C)cc2C)nc1NC(C)c1ccccc1 (centres undefined)	-0.2%	u	2.51µM*	-2.3	-2.7%	2.2%
Cc1csc(NC(=O)CSc2nnc3c4ccccc4nc(C(C)(C)C)n23)n1	-10.8%	2.51µM*	u	-2.4	-4.3%	u
NC(=O)c1ccc(NC(=O)CCCN2C(=O)NC3(CCCC3)C2=O)cc1	1.5%	-8.6%	7.5%	-1.5	4.7%	7.7%
COc1cc(Cl)c(C)cc1NCC(=O)Nc1cccc(S(=O)(=O)N2CCCC2)c1	2.7%	-15.4%	8.91µM*	-2.3	-5.4%	-0.1%
COc1cc(C)ccc1NC(=O)Cc1csc(NC(=O)Nc2ccccc2OC)n1	0.4%	u	10µM*	-2.0	1.7%	11.0%
O=C(Cn1cc(C(F)(F)F)ccc1=O)N/N=C/c1ccc(Cl)c(Cl)c1	1.7%	-5.6%	u	0.5	-1.2%	-12.0%
CCOC(=O)c1ccc(NC(=O)CSc2nccn2Cc2ccc(OC)cc2)cc1	x	-0.4%	-1.4%	x	x	x
Cn1cc(S(C)=O)c(=O)c2ccc(F)cc21 (centres undefined)	x	x	x	x	-3.5%	x
Fc1ccc(-c2cn3cc(Cc4ccccc4)sc3n2)cc1	x	-9.8%	u	x	x	x
O=C(c1ccc(Cl)c(Cl)c1)N1CCC(=O)N(C(COCc2cccc(Cl)c2)Cc2ccccc2)CC1 (centres undefined)	-0.8%	-17.4%	3.98µM*	0.0	-5.0%	u
O=C(CSc1cccc[n+]1[O-])c1cc(Cl)ccc1Cl	-1.3%	0.891µM*	u	2.1	7.1%	0.2%
CCCS(=O)(=O)c1nc(S(=O)(=O)c2ccc(C)cc2)c(N2CCC(C)CC2)s1	3.0%	2.5%	u	-2.0	8.6%	-10.7%
CCCCN1C[C@H](CSC)[C@@H](CC(=O)Nc2ccc(Br)cc2)C1=O	x	-1.9%	u	-1.0	15.7%	x
SMILES	Mm-Cpn inhibitor	HEK293 tox	GLP-1R inv ag	CCT modulator	GLP-1R agonist	uPA surface inh
COc1cccc(C2CNC3(CCCC(C)C3)c3[nH]c4ccccc4c32)c1OC (centres undefined)	-0.1%	u	u	-1.0	-1.3%	3.0%
CCCCCNC(=O)C(c1ccccc1)n1c(=O)c(-c2cc3ccccc3[nH]2)nc2ccccc21 (centres undefined)	x	i	u	x	x	x
COc1ccccc1NS(=O)(=O)c1cn(C)cn1	0.7%	1.7%	4.2%	-53.3*	-5.1%	14.5%
Cc1ccc(CNc2nc3ccccc3n3c(C)nnc23)cc1	x	0.0%	15.3%	x	x	x
Cc1ccc(C)c(C(C)NC(=S)NC2CCCCC2)c1 (centres undefined)	-0.3%	-25.2%	2.82µM*	-3.0	0.8%	-1.2%
Cc1ccc(C)c(N2CCN(C(=O)c3ccc4c(=O)n5c(nc4c3)CCCCC5)CC2)c1	0.4%	-10.8%	1.78µM*	-0.5	-3.5%	u
Cc1ccc(C)c(S(=O)(=O)c2cn(C)c3cc(N4CCCCC4C)c(F)cc3c2=O)c1 (centres undefined)	x	-16.7%	u	x	x	x
Cc1cc(N/N=C/c2cccc(Cl)c2)nc(-n2nc(C)cc2C)n1	1.0%	u	u	-1.4	0.8%	1.8%
COc1cc(O)c2c(=O)c(-c3ccc(O[C@@H]4O[C@H](CO)[C@@H](O)[C@H](O)[C@H]4O)cc3)coc2c1	-0.7%	18.1%	92.8%	-2.1	12.3%	-8.3%
COc1cc(C2C(C#N)=C(N)N(Nc3ccccc3)C3=C2C(=O)CC(C)(C)C3)ccc1OCc1cccc(F)c1 (centres undefined)	-1.8%	-7.4%	5.62µM*	2.8	-13.5%	5.9%
O=c1c(O)c(-c2ccc(O)cc2)oc2cc(O)cc(O)c12	x	-4.7%	28.1%	0.2	-9.5%	-15.4%
Cc1ccc(CNC(=O)c2cc3c(=O)n(Cc4cccnc4)ccc3nc2C)cc1	x	3.2%	-12.2%	x	x	x
CC(C)NC(=O)CSc1nc2ccccc2c(=O)n1Cc1ccc(C(=O)NC(C)C)cc1	x	3.6%	30.6%	x	1.9%	x
Cc1ccc2cc(/C=N/Nc3nc4ccccc4[nH]3)c(Cl)nc2c1	1.8%	5.7%	21.3%	-0.1	9.8%	u
CC(C)CC(=O)Nc1ccc2c(c1)oc1ccccc12	1.4%	2.1%	u	-40.3*	-2.5%	-9.2%
Clc1ccc(/C=N\Nc2ccccc2)cc1	-14.5%	-15.7%	3.98µM*	1.3	-4.8%	-3.7%
O=C1C2CCCN2C(c2ccc(F)cc2)N1c1ccc(Cl)cc1 (centres undefined)	0.2%	0.6%	u	0.6	-1.2%	5.01µM*
CCCn1c(SCc2nc(-c3ccc(OC)cc3OC)no2)nnc1-c1ccc(Cl)cc1	x	2.0%	u	x	x	x
O=C(CSc1nnc(Cn2nnc3ccccc32)o1)N(Cc1ccc(F)cc1)c1ccccc1	0.3%	0.8%	11.2µM*	-0.6	-2.3%	-7.1%
Cc1ccc(NC(=O)/C=C/c2ccc(Cl)cc2)nc1	-1.1%	3.0%	-12.2%	-1.3	0.6%	-2.1%
CN(Cc1ccccc1)C(=O)c1cc2ccccc2o1	0.7%	5.5%	6.2%	-1.3	-1.5%	2.9%
Cc1ccc(NC(=O)N2CCCC(C(=O)O)C2)cc1 (centres undefined)	-0.2%	0.0%	6.7%	-43.2*	-1.7%	1.9%
